# Laboratory results reported in PubChem BioAssay (NCATS).
# Values joined by “and” are separate entries in the source; they are usually repeats but may differ in a detail not shown here. Equal entries are not always repeated. Records with an inconclusive call do not appear. Active and inactive are the calls of the source. Calls follow the shape of the dose curve; as a rule, active = well fitted inhibition curve with a large enough effect; inconclusive = small, poorly fitted or top-dose-only effect; inactive = flat fitted curve, though single readings scatter.
# Test system: Zika virus NS2B-NS3 protease (linked construct)
# Experiment: Confirmatory screen NINDS AMC qHTS for Zika virus inhibitors (AID 1347152);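 as to activity change, negative = inhibition: AMC fluorescence gain from cleaved Bz-Nle-KRR-AMC substrate over 15 min; top concentration of the series differs between compounds; 0% = no-inhibitor control and -100% = no-enzyme control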
# Conditions: Purified linked NS2B-NS3, AMC substrate fluorescence; series mostly up to 56.6 µM; activity change, negative = inhibition: at the top concentration
# Summary of the method: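 In this dose-response qHTS, AMC release from 10 microM Bz-Nle-KRR-AMC by 1 nM linked protease is measured over 15 minutes (about 20% conversion) at pH 8.0. Percent inhibition is fitted to a 4-parameter Hill curve.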
# Also: nearly all actives have a fitted effect of over 70% in size.
# Potency is read from the fitted curve at half-maximal effect.
SMILES,"activity change, negative = inhibition",Potency
CCOC(=O)Nc1ccc(NCc2ccc(F)cc2)nc1N,-13.1% (inactive),–
CC1COc2c(N3CCN(C)CC3)c(F)cc3c(=O)c(C(=O)O)cn1c23 (centres undefined),–,24.1 µM (active) and 27.1 µM (active)
O=C1Cc2cc(CCN3CCN(c4nsc5ccccc45)CC3)c(Cl)cc2N1,–,34.1 µM (active)
Cc1cnc(C(=O)NCCc2ccc(S(=O)(=O)NC(=O)NC3CCCCC3)cc2)cn1,-2.95% (inactive),–
COc1cc2nc(N3CCN(C(=O)c4ccco4)CC3)nc(N)c2cc1OC,–,10.5 µM (active)

# Test system: Zika virus NS2B-NS3 protease (unlinked complex)
# Experiment: Confirmatory screen GU AMC qHTS for Zika virus inhibitors (AID 1347153);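 as to activity, negative = inhibition: percent inhibition with 0% = no inhibitor control and 100% = no enzyme control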
# Conditions: Recombinant NS2B-NS3 protease, AMC substrate fluorescence; series mostly up to 57.1 µM; activity, negative = inhibition: at the top concentration
# Summary of the method: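 Unlinked enzyme 25 nM, Tris pH 8.0/0.01% Tween 20; cpd 15 min RT, dark; + AMC substrate 10 µM (Km 18.3 µM); 340/450 nm read at t0 and 15 min; % inhibition → 4-param fit.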
SMILES,"activity, negative = inhibition",Potency
CN(Cc1cnc2nc(N)nc(N)c2n1)c1ccc(C(=O)N[C@@H](CCC(=O)O)C(=O)O)cc1,-0.863% (inactive),–
CCOC(=O)Nc1ccc(NCc2ccc(F)cc2)nc1N,-8.07% (inactive),–
CC1COc2c(N3CCN(C)CC3)c(F)cc3c(=O)c(C(=O)O)cn1c23 (centres undefined),–,27.1 µM (active)
Cc1cnc(C(=O)NCCc2ccc(S(=O)(=O)NC(=O)NC3CCCCC3)cc2)cn1,7.88% (inactive),–
